Measured values published in the supplement of paper PMC11634586.

test system: NCI-H1688; experiment: inhibition of cell viability relative to untreated control (fraction); higher = stronger growth inhibition, active = 0.5 or more; conditions: 30 µM; 24 h
Method in brief: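 NCI-H1688 small cell lung cancer cells were plated in 96-well plates at 3 × 10^3 cells/well, and 24 h later they were exposed to a natural compound library (TargetMol) at 30 µM for 24 h at 37°C with 5% CO2. Viability was measured in triplicate using Cell Counting Kit-8, read as absorbance at 450 nm. Inhibition of cell viability is given as a fraction, calculated from viability normalised to untreated cells.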

SMILES	inhibition of cell viability
COc1ccc(-c2cc(=O)c3c(O)c(OC)c(O[C@@H]4O[C@H](CO[C@@H]5O[C@@H](C)[C@H](O)[C@@H](O)[C@H]5O)[C@@H](O)[C@H](O)[C@H]4O)cc3o2)cc1 [Pectolinarin]	0.194 (inactive)
O=C(O)CCc1ccc(O)cc1 [Phloretic acid]	0.081 (inactive)
CC(=O)O[C@@]12CO[C@@H]1C[C@H](O)[C@@]1(C)C(=O)[C@H](O)C3=C(C)[C@@H](OC(=O)[C@H](O)[C@@H](NC(=O)OC(C)(C)C)c4ccccc4)C[C@@](O)([C@@H](OC(=O)c4ccccc4)[C@H]21)C3(C)C [Docetaxel]	0.493 (inactive)
Oc1cc(O)c2c(c1)O[C@H](c1ccc(O)c(O)c1)[C@H](O)C2 [Epicatechin]	0.0727 (inactive)
O=C(O)[C@H]1O[C@@H](Oc2cc3oc(-c4ccc(O)cc4)cc(=O)c3c(O)c2O)[C@H](O)[C@@H](O)[C@@H]1O [Scutellarin]	-0.14 (inactive)
NCCCC(=O)O [4-Aminobutyric acid]	-0.231 (inactive)
O=C(OC[C@H]1O[C@@H](OC(=O)c2cc(O)c(O)c(OC(=O)c3cc(O)c(O)c(O)c3)c2)[C@H](OC(=O)c2cc(O)c(O)c(OC(=O)c3cc(O)c(O)c(O)c3)c2)[C@@H](OC(=O)c2cc(O)c(O)c(OC(=O)c3cc(O)c(O)c(O)c3)c2)[C@@H]1OC(=O)c1cc(O)c(O)c(OC(=O)c2cc(O)c(O)c(O)c2)c1)c1cc(O)c(O)c(OC(=O)c2cc(O)c(O)c(O)c2)c1 [Glycerite]	0.821 (active)
O=C(CCc1ccc(O)cc1)c1c(O)cc(O)cc1O [Phloretin]	-0.0149 (inactive)
NC(=O)CCC(N)C(=O)O (racemic) [DL-Glutamine]	-0.221 (inactive)
C[C@H]1O[C@H](O[C@H]2[C@H](O)[C@@H](O)[C@@H](O[C@H]3[C@H](O)[C@@H](O)C(O)O[C@@H]3CO)O[C@@H]2CO)[C@H](O)[C@@H](O)[C@@H]1N[C@H]1C=C(CO)[C@@H](O)[C@H](O)[C@H]1O (some centres not stated) [Acarbose]	-0.208 (inactive)
N[C@@H](Cc1ccc(O)c(O)c1)C(=O)O [Levodopa]	0.167 (inactive)
CC1(C)CC[C@]2(C)CC[C@]3(C)C(=CC[C@@H]4[C@@]5(C)CC[C@@H](O)[C@](C)(C(=O)O)[C@@H]5CC[C@]43C)[C@@H]2C1	0.314 (inactive)
OC[C@H]1O[C@@](CO)(O[C@H]2O[C@H](CO)[C@@H](O)[C@H](O)[C@H]2O)[C@@H](O[C@H]2O[C@H](CO)[C@@H](O)[C@H](O)[C@H]2O)[C@@H]1O [Melezitose]	-0.0856 (inactive)
CC[C@H]1OC(=O)[C@H](C)[C@@H](O[C@H]2C[C@@](C)(OC)[C@@H](O)[C@H](C)O2)[C@H](C)[C@@H](O[C@@H]2O[C@H](C)C[C@H](N(C)C)[C@H]2O)[C@](C)(O)C[C@@H](C)[C@@H]2N[C@@H](COCCOC)O[C@H]([C@H]2C)[C@]1(C)O [Dirithromycin]	0.0389 (inactive)
C[C@@H]1O[C@@H](O[C@H]2[C@H](Oc3cc(O)c4c(c3)O[C@H](c3ccc(O)cc3)CC4=O)O[C@H](CO)[C@@H](O)[C@@H]2O)[C@H](O)[C@H](O)[C@H]1O [Naringin]	0.06 (inactive)
CC1=CC(=O)CC(C)(C)[C@@]1(O)/C=C/C(C)=C\C(=O)O [Abscisic acid]	-0.139 (inactive)
C[N+]1(C)CCCC1C(=O)O (configuration not stated)	0.205 (inactive)
C[C@H](CCC(=O)O)[C@H]1CC[C@H]2[C@@H]3[C@H](O)C[C@@H]4C[C@H](O)CC[C@]4(C)[C@H]3CC[C@]12C [Chenodeoxycholic acid]	0.152 (inactive)
Cc1ncc(CO)c(CO)c1O [Pyridoxine]	0.0231 (inactive)
CCc1c2c(nc3ccc(OC(=O)N4CCC(N5CCCCC5)CC4)cc13)-c1cc3c(c(=O)n1C2)COC(=O)[C@]3(O)CC [Irinotecan]	0.684 (active)
C[C@@H]1O[C@@H](OC[C@H]2O[C@@H](Oc3c(-c4ccc(O)c(O)c4)oc4cc(O)cc(O)c4c3=O)[C@H](O)[C@@H](O)[C@@H]2O)[C@H](O)[C@H](O)[C@H]1O [Rutin]	0.272 (inactive)
C[C@H]1O[C@@H](O[C@H]2[C@@H](O)C[C@H](O[C@H]3[C@@H](O)C[C@H](O[C@H]4CC[C@@]5(C)[C@H](CC[C@@H]6[C@@H]5CC[C@]5(C)[C@@H](C7=CC(=O)OC7)CC[C@]65O)C4)O[C@@H]3C)O[C@@H]2C)C[C@H](O)[C@@H]1O [Digitoxin]	0.981 (active)
